Results from PubChem BioAssay.
The source made the active and inactive calls. Unless noted, how the calls were made is not given here.

Columns and labels:
[1] = system: Wnt5a (protein binding on small-molecule microarray); assay: Wnt5a binders on small-molecule microarray, primary screen, biophysical, 635/667 nm fluorescence (AID 1142); settings: 635 nm fluorescence, higher = more signal;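 further: fluorescence read at 667 nm with signal to noise per printed feature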
[2] = cell viability in Huh7 cells, primary screen, cytotoxicity control for HCV replication inhibitor project, CellTiter-Glo luminescence, basal, 48 h (AID 1143); settings: Huh7 HCV replicon, higher = more signal, called active from +8 up or from −8 down;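 further: Huh7 hepatoma cells carrying a hepatitis C replication reporter with no stimulus; test concentration not given here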
[3] = P. aeruginosa biofilm formation inhibitors, primary screen, PAO1 strain, BacTiter-Glo luminescence, LB-PBS (AID 1144); settings: 12 h, higher = more signal
[4] = CREB reporter modulators without forskolin, primary screen, cell-based, PC12, CRE-LacZ reporter, unstimulated (AID 1145); settings: no forskolin, luminescence, 4.5 h, higher = more signal, called active from +8 up or from −8 down
[5] = CREB reporter modulators under forskolin, primary screen, cell-based, PC12, CRE-LacZ reporter, forskolin-stimulated (AID 1146); settings: luminescence, 4.5 h, higher = more signal, called active from +8 up or from −8 down;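 further: PC12 cells with 6xCRE LacZ reporter stimulated by forskolin 10 µM; beta-galactosidase reporter signal reflecting CREB driven transcription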
[6] = target: Streptavidin (Streptomyces avidinii) (UniProt P22629); assay: streptavidin binders on small-molecule microarray, primary screen, artefact control for SMM compound annotation, biophysical, 635/667 nm fluorescence (AID 1147); settings: streptavidin binding, higher = more signal;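 further: signal reflects streptavidin binding to arrayed compounds as a control protein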
Chain of Streptavidin (Streptomyces avidinii) (P22629 whole entry, looked up): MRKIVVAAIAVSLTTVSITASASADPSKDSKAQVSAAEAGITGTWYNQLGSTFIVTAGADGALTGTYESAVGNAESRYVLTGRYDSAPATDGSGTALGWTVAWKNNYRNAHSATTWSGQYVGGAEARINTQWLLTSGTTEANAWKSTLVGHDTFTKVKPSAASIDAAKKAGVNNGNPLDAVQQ

[7] = small-molecule binders of probe aInhba, primary screen, biochemical, small-molecule microarray, 635/667 nm fluorescence (AID 1148); settings: higher = more signal;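 further: score merges 667nm spot fluorescence with signal-to-noise for antibody binding to printed compounds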
Torsin-1A (Homo sapiens) [8] = target: Torsin-1A (Homo sapiens) (UniProt O14656); assay: torsin A binders from cell lysate, primary screen, small-molecule microarray, wild-type, 635/667 nm (AID 1149); settings: COS7 hTOR1A-WT lysate, 635 nm fluorescence, higher = more signal
Chain of Torsin-1A (Homo sapiens) (O14656 whole entry, looked up): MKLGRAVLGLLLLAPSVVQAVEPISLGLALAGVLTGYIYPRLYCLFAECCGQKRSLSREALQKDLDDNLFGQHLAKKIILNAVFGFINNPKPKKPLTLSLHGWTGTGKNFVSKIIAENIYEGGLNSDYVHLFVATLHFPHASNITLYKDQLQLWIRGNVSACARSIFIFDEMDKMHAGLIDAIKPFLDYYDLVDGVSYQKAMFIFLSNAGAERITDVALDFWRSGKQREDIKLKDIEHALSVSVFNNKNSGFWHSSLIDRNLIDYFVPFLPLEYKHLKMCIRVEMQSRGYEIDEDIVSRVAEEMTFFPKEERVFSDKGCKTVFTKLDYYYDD

Torsin-1A (Homo sapiens) [9] = target: Torsin-1A (Homo sapiens) (UniProt O14656); assay: small-molecule binders of mutant TOR1A in lysate, primary screen, cell lysate, small-molecule microarray, COS7 lysate, 635/667 nm fluorescence (AID 1150); settings: COS7 hTOR1A mutant lysate, 635 nm fluorescence, higher = more signal;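 further: score pools 667 nm emission and signal to noise measuring lysate protein binding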
[10] = system: Sonic hedgehog protein (Shh); assay: small-molecule binders of Shh protein, primary screen, biochemical, small-molecule microarray, 635/667 nm fluorescence (AID 1151); settings: small-molecule microarray binding, 635 nm fluorescence; higher = more signal;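 further: Shh protein binding to compounds spotted on small-molecule microarray slides; score combines spot fluorescence intensity with signal-to-noise across triplicate slides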
[11] = E. coli DRC41 culture turbidity changes, primary screen, E. coli filamentation inducer project, strain DRC41, OD650, 48 h (AID 1152);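 further: E. coli MC1000 strain DRC41 lacking acrAB efflux pump and sulA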; settings: E. coli DRC41 (acrAB sulA), higher = more signal, called active from +8 up or from −8 down
[12] = small-molecule binders of probe aLefty1, primary screen, biochemical, small-molecule microarray, 635/667 nm fluorescence (AID 1153); settings: higher = more signal;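 further: score merges spot fluorescence with signal-to-noise ratio from the scanned slide images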
[13] = PSAC antagonists in infected red cells, primary screen, cell-based, P. falciparum Indochina, OD700, 1 h (AID 1154); settings: P. falciparum Indochina infected RBC osmotic lysis, higher = more signal, called active from +8 up or from −8 down
[14] = PSAC antagonists in infected red cells, primary screen, cell-based, P. falciparum Indochina, OD700, 2 h (AID 1155);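 further: lysis reports solute entry through the parasite surface anion channel PSAC; channel blockers reduce lysis of infected cells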; settings: P. falciparum Indochina infected erythrocytes, osmotic lysis OD700; higher = more signal, called active from +8 up or from −8 down
[15] = osmotic lysis modulators in infected erythrocytes, primary screen, PSAC antagonist project, cell-based, P. falciparum Indochina, OD700, 3 h (AID 1156); settings: higher = more signal, called active from +8 up or from −8 down
[16] = PSAC antagonists in infected red cells, primary screen, cell-based, P. falciparum Indochina, OD700, 18 h (AID 1157); settings: P. falciparum Indochina infected erythrocytes, osmotic lysis OD700, 18 h; higher = more signal, called active from +8 up or from −8 down
[17] = modulators of S6 phosphorylation in cells, primary screen, cell-based, A549, cytoblot, luminescence, serum-stimulated (AID 1158); settings: A549 phospho-S6 cytoblot, 5 h, higher = more signal;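 further: serum-stimulated A549 lung adenocarcinoma cells; signal is phosphorylated S6 detected by cytoblot immunostaining with HRP secondary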
[18] = target: NADPH oxidase 2 (Homo sapiens) (UniProt P04839); assay: NOX2-dependent H2O2 signal modulators, primary screen, NOX inhibitor project, cell-based, HEK293-NOX2, PMA-stimulated, Amplex Red fluorescence (AID 1159); settings: 45 min, higher = more signal, called active from +8 up or from −8 down; further: test concentration not given here
Chain of NADPH oxidase 2 (Homo sapiens) (P04839 whole entry, looked up): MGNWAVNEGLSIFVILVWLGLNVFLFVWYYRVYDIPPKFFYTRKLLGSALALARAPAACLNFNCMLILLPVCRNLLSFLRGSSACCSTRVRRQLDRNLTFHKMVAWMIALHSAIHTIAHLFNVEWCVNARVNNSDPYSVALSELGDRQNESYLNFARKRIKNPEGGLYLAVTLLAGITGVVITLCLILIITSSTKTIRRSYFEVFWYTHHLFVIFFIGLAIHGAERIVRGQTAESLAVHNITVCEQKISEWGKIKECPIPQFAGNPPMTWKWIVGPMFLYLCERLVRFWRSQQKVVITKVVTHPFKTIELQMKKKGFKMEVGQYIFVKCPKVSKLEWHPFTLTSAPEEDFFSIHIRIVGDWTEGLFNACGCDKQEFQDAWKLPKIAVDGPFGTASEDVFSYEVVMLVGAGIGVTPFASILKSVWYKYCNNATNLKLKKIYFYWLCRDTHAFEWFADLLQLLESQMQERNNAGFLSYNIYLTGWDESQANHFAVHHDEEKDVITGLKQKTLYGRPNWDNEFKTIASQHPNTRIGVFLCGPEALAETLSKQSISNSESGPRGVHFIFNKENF

[19] = target: NADPH oxidase 4 (Homo sapiens) (UniProt Q9NPH5); assay: NOX4-dependent H2O2 signal modulators, primary screen, NOX inhibitor project, cell-based, HEK293-NOX4, tetracycline-induced, Amplex Red fluorescence (AID 1160); settings: 45 min, higher = more signal, called active from +8 up or from −8 down
Chain of NADPH oxidase 4 (Homo sapiens) (Q9NPH5 whole entry, looked up): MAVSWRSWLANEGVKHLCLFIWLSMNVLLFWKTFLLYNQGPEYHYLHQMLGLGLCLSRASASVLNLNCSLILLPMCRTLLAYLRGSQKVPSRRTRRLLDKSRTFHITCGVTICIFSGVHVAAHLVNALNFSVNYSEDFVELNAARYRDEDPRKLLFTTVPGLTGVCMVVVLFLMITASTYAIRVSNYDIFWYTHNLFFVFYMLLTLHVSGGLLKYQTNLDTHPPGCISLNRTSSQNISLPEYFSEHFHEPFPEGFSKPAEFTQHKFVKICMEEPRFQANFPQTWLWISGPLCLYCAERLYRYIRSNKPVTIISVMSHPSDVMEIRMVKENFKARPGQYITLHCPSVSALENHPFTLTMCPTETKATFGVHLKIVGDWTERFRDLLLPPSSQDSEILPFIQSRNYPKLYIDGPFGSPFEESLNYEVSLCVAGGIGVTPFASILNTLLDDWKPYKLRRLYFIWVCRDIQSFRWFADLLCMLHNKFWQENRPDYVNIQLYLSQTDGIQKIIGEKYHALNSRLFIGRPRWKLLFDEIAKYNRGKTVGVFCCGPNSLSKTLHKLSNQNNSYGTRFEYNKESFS

[20] = target: NADPH oxidase 5 (Homo sapiens) (UniProt Q96PH1); assay: NOX5-dependent H2O2 signal modulators, primary screen, NOX inhibitor project, cell-based, HEK293-NOX5, Amplex Red fluorescence (AID 1161); settings: HEK293-NOX5, ionomycin, 45 min, higher = more signal
Chain of NADPH oxidase 5 (Homo sapiens) (Q96PH1 whole entry, looked up): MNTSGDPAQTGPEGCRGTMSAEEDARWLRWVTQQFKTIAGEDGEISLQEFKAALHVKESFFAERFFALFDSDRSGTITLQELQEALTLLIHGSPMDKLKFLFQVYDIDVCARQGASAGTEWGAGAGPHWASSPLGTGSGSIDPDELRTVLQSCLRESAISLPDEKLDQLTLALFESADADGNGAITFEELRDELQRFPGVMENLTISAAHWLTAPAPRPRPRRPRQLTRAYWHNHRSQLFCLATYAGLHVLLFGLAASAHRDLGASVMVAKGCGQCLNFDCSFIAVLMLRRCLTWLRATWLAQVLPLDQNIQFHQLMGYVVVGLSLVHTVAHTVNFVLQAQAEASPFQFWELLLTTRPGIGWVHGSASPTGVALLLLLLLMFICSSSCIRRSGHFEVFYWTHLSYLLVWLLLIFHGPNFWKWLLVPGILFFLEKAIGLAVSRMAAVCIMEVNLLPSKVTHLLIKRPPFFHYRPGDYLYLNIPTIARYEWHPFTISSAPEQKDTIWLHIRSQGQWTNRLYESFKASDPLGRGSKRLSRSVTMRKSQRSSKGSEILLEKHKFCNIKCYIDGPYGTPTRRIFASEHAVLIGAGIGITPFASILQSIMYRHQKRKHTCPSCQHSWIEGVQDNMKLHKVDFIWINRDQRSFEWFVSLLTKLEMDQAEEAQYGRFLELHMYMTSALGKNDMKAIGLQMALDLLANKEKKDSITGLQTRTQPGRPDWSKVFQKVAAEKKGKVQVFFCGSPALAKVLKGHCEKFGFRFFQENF

Row | Structure (SMILES) | composite z-score [1] | z-score [2] | z-score [3] | z-score [4] | z-score [5] | composite z-score [6] | composite z-score [7] | composite z-score (Torsin-1A (Homo sapiens) [8]) | composite z-score (Torsin-1A (Homo sapiens) [9]) | composite z-score [10] | z-score [11] | composite z-score [12] | z-score [13] | z-score [14] | z-score [15] | z-score [16] | z-score [17] | z-score [18] | z-score [19] | z-score [20]
1 | CCOC(=O)C[C@H]1[C@H](OC(=O)c2cc3ccccc3oc2=O)[C@@H](NC(=O)c2ccc3ccccc3c2)c2cc(OCCCO)ccc2N1C(=O)c1ccccc1 | 0.406 | -3.04 (inactive) | 1.4 (inactive) | 9.27 (active) | 0.368 (inactive) | 0.976 | -0.0405 | 1.14 | 1.11 | 1.54 | 0.734 (inactive) | 0.201 | 1.22 (inactive) | -1.04 (inactive) | 0.519 (inactive) | -2.59 (inactive) | 1.2 | -0.539 (inactive) | -0.928 (inactive) | 0.53
2 | CC(C)C[C@@H]1NC(=O)[C@@H]2C[C@H](C(=O)NCCCCN(C)C)[C@H](c3ccc(O)cc3)N2C1=O | -0.341 | 0.446 (inactive) | -0.0311 (inactive) | -0.532 (inactive) | -0.0914 (inactive) | -0.466 | -0.0624 | 0.0266 | -0.271 | 0.273 | -0.0654 (inactive) | -0.0655 | -0.202 (inactive) | -0.241 (inactive) | -0.689 (inactive) | -0.189 (inactive) | 0.0488 | -0.298 (inactive) | 0.167 (inactive) | 0.21
3 | O=C1OCCC/C=C\[C@H]2OC34C=CCN(Cn5nnc6ccccc65)C(=O)[C@H]3N(CCCO)C(=O)[C@@H]4C12 (stereo not given in full) | -0.8 | 0.464 (inactive) | -0.354 (inactive) | -0.623 (inactive) | 0.168 (inactive) | -1.29 | -0.182 | -2.04 | 1.14 | -0.144 | 0.0048 (inactive) | 0.123 | 1.16 (inactive) | 0.614 (inactive) | -0.443 (inactive) | 0.261 (inactive) | 1.16 | 0.821 (inactive) | 0.689 (inactive) | 2.02
4 | C=CCN1Cc2ccccc2C[C@]2(N=C(c3ccc(OCCCO)cc3)O[C@@H]2c2ccccc2)C1=O | 0.469 | -4.28 (inactive) | -0.066 (inactive) | 1.64 (inactive) | -1.28 (inactive) | -0.138 | 0.167 | 0.821 | 1.15 | 1.81 | 1.35 (inactive) | 0.32 | 24.3 (active) | 12.6 (active) | -0.0845 (inactive) | 1.93 (inactive) | 1.95 | -2.9 (inactive) | 0.272 (inactive) | -2.7
5 | C=C(CCCC)/C(=C/C[C@H](OC(C)=O)c1ccc(CO)o1)c1cc(C(=O)OC)ccc1OC | 0.244 | -3.43 (inactive) | -0.193 (inactive) | 0.709 (inactive) | 0.0467 (inactive) | 0.772 | 0.0622 | 0.206 | -0.0953 | 1.53 | 0.302 (inactive) | -0.0501 | 1.99 (inactive) | -0.526 (inactive) | 1.62 (inactive) | -2.02 (inactive) | 1.61 | -0.764 (inactive) | -0.262 (inactive) | -1.54
6 | O=C1O[C@@H](c2ccccc2)[C@@H](c2ccccc2)N2[C@@H](c3ccc(O)cc3)[C@]3(C(=O)Nc4ccc(C#CCCO)cc43)[C@@H](C(=O)O)[C@H]12 | 0.13 | 0.457 (inactive) | -0.682 (inactive) | 0.0921 (inactive) | -0.31 (inactive) | 1.47 | 1.47 | 0.0458 | -0.0978 | -0.3 | 0.742 (inactive) | 1.99 | 2.28 (inactive) | 0.62 (inactive) | 1.22 (inactive) | 0.614 (inactive) | -0.29 | 0.645 (inactive) | -1.2 (inactive) | 1.21
7 | COCC1C2CC[C@H]3C(OCc4ccc(F)cc4C(F)(F)F)OC[C@]4(C)[C@H]3C2=C(CN4C(=O)OC(C)(C)C)[C@H](C)C1COC (stereo not given in full) | 0.33 | -1.84 (inactive) | 0.338 (inactive) | 0.0007 (inactive) | 0.172 (inactive) | 1.2 | 0.385 | 0.404 | 1.35 | -1.4 | -1.06 (inactive) | 0.891 | 2.63 (inactive) | -0.298 (inactive) | 0.16 (inactive) | -0.998 (inactive) | 2.03 | -0.834 (inactive) | -0.934 (inactive) | -3.41
8 | O=C1OCC=C[C@H]2OC34C=CCN(Cc5ccccc5)C(=O)[C@H]3N(CCCO)C(=O)[C@@H]4[C@@H]12 (stereo not given in full) | -0.312 | -2.33 (inactive) | -1.04 (inactive) | -0.899 (inactive) | -0.59 (inactive) | -0.707 | 0.222 | -0.667 | -0.239 | 1.44 | 2.57 (inactive) | 1.27 | 0.599 (inactive) | -1 (inactive) | 1.01 (inactive) | -1.05 (inactive) | 0.833 | -0.548 (inactive) | -1.29 (inactive) | -1.17
9 | C=CC[C@@]1(C(N)=O)N=C(c2ccc(OCCCO)cc2)O[C@@H]1c1ccccc1N=[N+]=[N-] | 0.373 | -0.656 (inactive) | -0.0376 (inactive) | 0.614 (inactive) | -1.89 (inactive) | 0.496 | 0.195 | 1.02 | 0.705 | 0.821 | 1.3 (inactive) | 0.355 | 32.8 (active) | 32.6 (active) | 4.04 (inactive) | 3.37 (inactive) | 0.305 | 0.039 (inactive) | -0.164 (inactive) | -1.76
